# PREPL inhibitor = inhibits the human prolyl oligopeptidase-like enzyme; hit rate 0.68% among 320,000; Q4J6C6; inhibition, % at 5.96 µM; AID 2751; recombinant PREPL, fluorescence polarization activity-based probe; in the data active = inhibition above about 43%;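 also: 0% = enzyme with DMSO and 100% = wells lacking enzyme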
# Rpn11 inh = blocks the human proteasome subunit Rpn11; human 26S proteasome, Ub4-pepOG fluorescence polarization; 20S core pre-blocked with epoxomicin; inhibition, % at 20 µM; hit rate 0.59% among 360,000; AID 588493;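 active = inhibition at 20 µM, scaled to each plate's controls, above about 33%, limit read from the data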
# NadD block = inhibitors of Staphylococcus aureus NadD | inhibition, % at 20 µM | AID 602399 | hit rate 0.78% among 360,000 | purified NadD enzyme, colorimetric absorbance read-out; in the data active = inhibition above about 26%
# PP5 primary = blocks human protein phosphatase 5 activity; P53041; purified PP5c, OMFP substrate fluorescence; inhibition, % at 6.7 µM; hit rate 0.18% among 320,000;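 active = inhibition above the campaign's mean inhibition across all tested compounds plus 3 SD, cut at about 9.5% in these data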;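 also: 0% = DMSO only and 100% = 100 µM cantharidin control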
# Target sequence (P53041 whole entry, looked up): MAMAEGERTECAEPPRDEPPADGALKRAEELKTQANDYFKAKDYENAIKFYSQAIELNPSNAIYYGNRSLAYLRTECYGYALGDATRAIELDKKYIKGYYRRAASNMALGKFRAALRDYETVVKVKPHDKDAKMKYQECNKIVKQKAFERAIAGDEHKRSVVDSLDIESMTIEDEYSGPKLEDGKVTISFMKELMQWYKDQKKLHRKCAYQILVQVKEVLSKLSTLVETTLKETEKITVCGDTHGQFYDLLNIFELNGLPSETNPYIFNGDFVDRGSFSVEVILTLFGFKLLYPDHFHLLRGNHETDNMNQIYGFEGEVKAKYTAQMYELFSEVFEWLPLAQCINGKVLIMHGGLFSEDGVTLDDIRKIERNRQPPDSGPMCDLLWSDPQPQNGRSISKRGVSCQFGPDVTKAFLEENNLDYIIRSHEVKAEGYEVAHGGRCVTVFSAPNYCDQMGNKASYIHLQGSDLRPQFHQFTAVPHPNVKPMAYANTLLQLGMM
# PP1 counter = PP1-alpha (human) inhibition in PP5 counter-screen. AID 2235. purified PP1alpha, OMFP fluorescence. P62136. inhibition, % at 6.7 µM. hit rate 0.9% among 320,000;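 active = inhibition above the mean inhibition of all tested compounds plus 3 SD, computed separately for each screening campaign, cut at about 15% in these data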
# Rpn11 inh conf = Rpn11 inhibition confirmation, single concentration; shares compounds with Rpn11 inh; AID 602318; hit rate 29% among 1,900; inhibition, % at 20 µM; purified human 26S proteasome, Ub4-pepOG fluorescence polarization; proteasome pretreated with epoxomicin
# MMP-2 inh = MMP-2 (human) inhibition counter-screen. shares compounds with Rpn11 inh. recombinant MMP-2, FRET peptide cleavage fluorescence. inhibition, % at 20 µM. hit rate 4% among 1,900. AID 602330;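 also: human MMP-2 activated beforehand with APMA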
# Thrombin FP = blocks bovine thrombin, flagging nonselective RPN11 hits; shares compounds with Rpn11 inh; bovine thrombin cleavage of Ub4-pepOG, fluorescence polarization; inhibition, % at 20 µM; hit rate 13% among 1,900;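 active = mean inhibition at least 40% at 20 µM, or signal 3 deviations below plate average, so some actives read negative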;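 also: plate controls were thrombin with DMSO for no effect and buffer wells lacking thrombin for full effect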
# An asterisk follows results filed as active; x = no result shown; + = active, no number. Rows were chosen to be rich in hits. Some 2.4% of all compounds tested hit in one or more screens of this group. Rule as the data show it, unless noted: active = inhibition above about 40%; inactive = the rest.
SMILES,PREPL inhibitor,Rpn11 inh,NadD block,PP5 primary,PP1 counter,Rpn11 inh conf,MMP-2 inh,Thrombin FP
C=CCOC(=O)C1=C(C)NC(SCC(=O)Nc2nccs2)=C(C#N)C1c1cccs1 (stereo not drawn),-17,12,5,3,11,x,x,x
COc1ccc(C2=NC(=O)NC2c2ccc(OC)cc2)cc1 (stereo not drawn),-7,39*,-2,1,2,9,-14,-6
Cc1ccc(-c2nn(CC(=O)NCc3cc(-c4nn(C)c(=O)c5ccccc45)ccc3C)c(=O)c3ccccc23)cc1,2,80*,7,-2,-1,7,-20,-3
CC1CN(C(=S)Nc2ccccc2)C(C)CN1C=O (stereo not drawn),x,2,-1,x,x,x,x,x
COc1ccc(NC(=O)c2ccco2)cc1NC(=O)c1ccccc1[N+](=O)[O-],-7,-6,-2,4,2,x,x,x
CCc1cc2c(SCc3nc4sc(C(C)=O)c(C)c4c(=O)[nH]3)ncnc2s1,-10,65*,10,0,-7,77*,55*,46*
CC(=O)N=c1c(C#N)cc2c(=O)n3ccccc3nc2n1Cc1ccccc1,10,56*,5,1,-3,-22,-37,-18
CCN1CC(O)=C(c2nc3ccccc3s2)C1=N,12,99*,0,0,0,4,-41,-5
Cc1ccc(CCNC(=O)CS(=O)Cc2nc(-c3cccs3)oc2C)cc1 (stereo not drawn),7,12,-6,1,2,x,x,x
Cc1cc(C)c2c(N)c(C(=O)N/N=C/c3cccs3)sc2n1,-2,95*,1,1,-2,58*,-12,41*
CCCCCCN1C=CC=C/C1=C\C=C(C#N)C#N,12,62*,-6,3,-5,4,-5,11
COc1cc(/C=C2/SC(=S)N(CC(=O)O)C2=O)ccc1OC(=O)c1ccco1,25,45*,3,3,2,19,-8,15
COc1cc(/C=C2/SC(=S)N(CC(=O)Nc3nc4ccccc4s3)C2=O)cc(OC)c1OC,11,51*,35*,2,7,52*,16,28
CCCCOCCCNC(=O)C[C@@H]1C[C@@]2(C(=O)OCC)CCC=C2N(CCC2=CCCCC2)C1=O,x,x,1,x,x,x,x,x
CC1=C(C(=O)N(C)C)CC(CC(=O)NCCCCc2ccccc2)C(=O)N1Cc1ccc(C(C)(C)C)cc1 (stereo not drawn),x,2,4,x,x,x,x,x
NC(=O)CC(NC(=O)Cc1ccc(Br)cc1)c1ccc(NCCc2ccc(Cl)cc2)c([N+](=O)[O-])c1 (stereo not drawn),x,45*,-8,x,x,33,5,-1
C#CCOCCOCCOCCNc1nc(N2CCN(C(=O)CCCCCCCCCCNC(=O)[C@H](CCCCN)n3cc(CCO)nn3)CC2)nc(N2CCN(C(=O)CCCCCCCCCCNC(=O)[C@@H]([C@H](C)O)n3cc(C)nn3)CC2)n1,40,7,16,1,15,x,x,x
Cc1cc2ncn(/N=C/c3ccc([N+](=O)[O-])o3)c2cc1C,9,50*,-2,1,3,50*,-22,20
CCn1nnnc1NCc1ccc(N2CCCC2)cc1,34,59*,29,0,7,0,11,-4
Cc1ccc(CSc2sc(C(=O)c3ccccc3)c(N)c2C#N)cc1,-17,81*,6,3,3,-4,4,-5
O=C(C[n+]1cc(-c2ccc(F)cc2)n2c1CCC2)Nc1nc(-c2ccccc2)cs1,-16,-2,14,1,8,x,x,x
CC(C)C[C@@H](CO)NS(=O)(=O)c1c(F)cccc1F,x,-4,-5,x,x,x,x,x
COc1ccc(OC)c(N=C(C)C2=C(O)COC2=O)c1,14,108*,0,-2,2,-13,-56,-9
O=C(O)C(c1ccccc1)N1C(=O)/C(=C\c2ccc(O)c(O)c2)SC1=S (stereo not drawn),-27,85*,-3,3,2,61*,31,48*
CC(=O)N1CCc2cc(N=NC3=C(O)CCCC3=O)ccc21,2,56*,-7,1,-1,51*,-7,22
SMILES,PREPL inhibitor,Rpn11 inh,NadD block,PP5 primary,PP1 counter,Rpn11 inh conf,MMP-2 inh,Thrombin FP
CC1CCN(C2=C(NS(=O)(=O)c3ccccc3)C(=O)c3ccccc3C2=O)CC1,5,3,-6,2,0,x,x,x
COc1ccc(Nc2nc3ccc(C)cc3cc2C#N)c(OC)c1,7,42*,0,2,4,-12,-15,-13
Cc1ccc(Nc2nc(-c3c(C)nc4ccccn34)cs2)cc1,33,-20,-5,5,5,x,x,x
CC1=C(C(=O)c2ccccc2)C(c2ccc(N3CCOCC3)cc2)NC(=O)N1 (stereo not drawn),12,74*,5,1,-5,51*,-18,41*
CCCN=C(C)c1c(-c2ccccc2)[nH]n(-c2nc3ccccc3s2)c1=O,10,8,11,2,2,x,x,x
Cc1nnn(-c2nonc2N)c1C(=O)NNC(=O)c1ccc(Cl)c(Cl)c1,4,53*,3,0,5,0,0,4
OCCn1c(-c2ccc(F)cc2)csc1=Nc1ccccc1,-13,-3,-2,3,2,x,x,x
CCN1/C(=C/c2ccc3cc(C)ccc3[n+]2CC)Sc2cc(C)c(C)cc21,x,89*,26,x,x,75*,-63,146*
O=C1/C(=C/c2ccc3c(c2)OCO3)Oc2cc(OCC(=O)N3CCC[C@H]3C(=O)O)ccc21,-4,16,8,3,-2,x,x,x
CC(C)(C)c1ccc(C(=O)Cn2nc(C(=O)O)c3ccccc3c2=O)cc1,5,1,0,0,14,x,x,x
CCOc1ccccc1C(=O)OCC(=O)Nc1nnc(-c2ccccc2)o1,2,-9,8,1,5,x,x,x
CC1=Nc2ccccc2/C1=C\c1nc(-c2ccccc2)oc1O,25,44*,15,8,3,43*,-5,22
Nc1c(-c2ccccc2)c(CSc2nc3ccccc3[nH]2)nn1-c1ccc(Cl)cc1,16,-4,7,4,5,x,x,x
CC(=O)NC(CC(=O)Nc1ccc(S(=O)(=O)NC2=NCCCCC2)cc1)c1ccccc1 (stereo not drawn),-4,-4,0,0,-6,x,x,x
CC(Oc1cccc(Cl)c1)C(=O)N(C)CC(=O)Nc1ccc(N2CCOCC2)cc1 (stereo not drawn),17,6,3,1,0,x,x,x
Brc1cccc(-c2nc3ccc(Br)cn3c2Cc2ccccc2)c1,x,44*,12,x,x,21,-24,-1
Cc1ccc(CSc2nnc(SCC(=O)N/N=C/c3c[nH]c4ccccc34)s2)cc1,x,112*,-8,x,x,93*,9,5
CCOC(=O)N1CCN(S(=O)(=O)N2CCCC(C(=O)NCc3cc(OC)ccc3OC)C2)CC1 (stereo not drawn),x,-5,-5,x,x,x,x,x
CC1CCCCC12NC(=O)N(CC(=O)OCC(=O)N(C)C1CCCCC1)C2=O (stereo not drawn),19,-7,1,4,-4,x,x,x
O=C(CSc1nc2nc(-c3cccs3)cc(C(F)(F)F)c2c(=O)[nH]1)Nc1c(F)c(F)c(F)c(F)c1F,-6,7,9,3,5,x,x,x
